This note sets out measurements from PubChem BioAssay (NCI).

Each structure is given as a SMILES string. This is part of a sample that, as a whole, favours compounds with a hit. Of some 83,000 tested, about 20% had one in any assay.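 96-well plates, one dose, 48 hours. Percent growth reported; active if below 10.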 Values without a mark were called inactive. The source made the active and inactive calls.

Some test systems named below: SK-MEL-2 melanoma; EKVX NSCLC; SN12C renal; UO-31 renal; TK-10 renal; ACHN renal; CAKI-1 renal; A498 renal; CCRF-CEM leukemia; MOLT-4 leukemia.
Common to all, as to test: NCI-60 one-dose screen, 48 h (100 = growth as untreated, 0 = no growth, -100 = all killed)
Common to all, as to conditions: 10 µM unless noted

Regarding `Cc1ccc(C(=O)c2ccc(CC(=O)N/N=C/c3ccccc3O)n2C)cc1`, the growth in the test with SK-MEL-2 melanoma is 89.6%; with EKVX NSCLC, 82.8%; in the test with SN12C renal, 89.8%; with UO-31 renal, 40.6%; with TK-10 renal it was 85.1%; with ACHN renal, 53.2%. For the same compound, the growth with CAKI-1 renal is 64.5%; with A498 renal, 82%; in the test with CCRF-CEM leukemia it was 54.1%; with MOLT-4 leukemia, 74%.
`COc1ccc(-c2cc(-c3cccnc3)nc3sc4c(=O)[nH]c(-c5ccc(Cl)cc5)nc4c23)cc1OC`: the growth in the test with SK-MEL-2 melanoma is 95.7%; with EKVX NSCLC it was 90%; with SN12C renal, 89.5%; with UO-31 renal, 78.1%; in the test on TK-10 renal, 104%; in the test on ACHN renal, 93.4%. The growth in the test on CAKI-1 renal is 86.4%; in the test with A498 renal it was 91.2%; with CCRF-CEM leukemia it was 80.3%; with MOLT-4 leukemia, 37.6%.
As for `O=C(O)c1cn(C2CC2)c2cc(N3CCN(Cc4ccc5ccccc5c4O)CC3)c(F)cc2c1=O`, the growth with SK-MEL-2 melanoma is 76.3%; with EKVX NSCLC, 66.7%; with SN12C renal, 32.5%; in the test with UO-31 renal, 42.2%; with TK-10 renal it was 67.7%; in the test on ACHN renal it was 59%. The growth with CAKI-1 renal is 15.2%; in the test with A498 renal, -7.61% (active); in the test with CCRF-CEM leukemia, 68.2%; with MOLT-4 leukemia, 39%.
Regarding `NC(=O)CSc1oc(-c2ccccc2)nc1S(=O)(=O)c1ccc(Br)cc1`, the growth in the test on SK-MEL-2 melanoma is 99.2%; with EKVX NSCLC it was 95.4%; with SN12C renal, 65.7%; in the test on UO-31 renal, 59.7%; with TK-10 renal, 82.1%; with ACHN renal, 64.4%. Moreover, the growth with CAKI-1 renal is 87.9%; in the test with A498 renal, 61.4%; in the test on CCRF-CEM leukemia it was 110%; in the test on MOLT-4 leukemia, 89.2%.
For the compound `Cc1ccc(-c2nc(N3CCCNCC3)c3oc(-c4ccc(C)cc4)nc3n2)cc1`, the growth with SK-MEL-2 melanoma is 105%; with EKVX NSCLC, 116%; in the test on SN12C renal it was 59.1%; in the test on UO-31 renal, 62.6%; in the test with TK-10 renal, -1.53% (active); in the test with ACHN renal, -77.1% (active). Moreover, the growth was 108% in the test on CAKI-1 renal, 101% in the test with A498 renal, -72.1% (active) in the test on CCRF-CEM leukemia and -66% (active) in the test on MOLT-4 leukemia.
For the compound `O=C(/C=C/c1cccc(Cl)c1)c1cccc(OCCCOc2cccc(C(=O)/C=C/c3cccc(Cl)c3)c2)c1`, the growth is 116% with SK-MEL-2 melanoma; 99% with EKVX NSCLC; 96.4% in the test with SN12C renal; 66.8% in the test on UO-31 renal; 125% in the test on TK-10 renal; 97.3% in the test on ACHN renal. For the same compound, the growth is 70.4% in the test on CAKI-1 renal, 102% with A498 renal, 98.1% in the test on CCRF-CEM leukemia and 96.9% with MOLT-4 leukemia.
As for `CCSc1nc2scc(C)c2c(=O)[nH]1`, the growth in the test with SK-MEL-2 melanoma is 105%; with EKVX NSCLC it was 97.7%; with SN12C renal, 99.4%; in the test on UO-31 renal, 88.6%; with TK-10 renal, 110%; with ACHN renal, 101%. The growth with CAKI-1 renal is 92.3%; in the test on A498 renal it was 89.7%; in the test on CCRF-CEM leukemia, 99.2%; in the test on MOLT-4 leukemia, 96%.
`O=C1C(=O)N(Cc2ccc(-c3ccccc3)cc2)c2ccc(OC(F)(F)F)cc21`: the growth in the test with SK-MEL-2 melanoma is 69.7%; in the test on EKVX NSCLC, 94.3%; in the test on SN12C renal it was 21.2%; in the test with UO-31 renal, 45.5%; with TK-10 renal it was 63.9%; in the test on ACHN renal, 41.7%. In addition, the growth in the test on CAKI-1 renal is 31.7%; in the test with A498 renal it was 84.8%; in the test on CCRF-CEM leukemia it was 9.7% (active); with MOLT-4 leukemia, 30%.
Regarding `CCCCC1=C(P(=O)(O)O)N[C@H](C(=O)O)CS1`, the growth in the test on SK-MEL-2 melanoma was 103%; in the test with EKVX NSCLC, 90.5%; in the test on SN12C renal, 88.2%; with UO-31 renal, 73.5%; in the test with TK-10 renal it was 94.8%; in the test on ACHN renal, 97.9%. For the same compound, the growth was 94.1% with CAKI-1 renal, 100% with A498 renal, 96.8% with CCRF-CEM leukemia and 102% with MOLT-4 leukemia.
Regarding `Cc1c[n+](Cc2ccc3ccccc3c2)cn1Cc1ccc2ccccc2c1`, the growth with SK-MEL-2 melanoma was -48.5% (active); in the test with EKVX NSCLC it was 38.1%; with SN12C renal, 7.56% (active); in the test on UO-31 renal, 77.6%; in the test on TK-10 renal it was -4.54% (active); in the test with ACHN renal, 89.5%. Also, the growth in the test on CAKI-1 renal is 94%; with A498 renal it was 50.1%; with CCRF-CEM leukemia it was 3.95% (active); in the test on MOLT-4 leukemia, -3.59% (active).
Regarding `O=S(=O)(NCCCNc1nccc(-c2c(-c3ccc(F)c(O)c3)nc3sccn23)n1)c1ccccc1`, the growth with SK-MEL-2 melanoma is 24.9%; with EKVX NSCLC, 106%; in the test with SN12C renal, 59%; with UO-31 renal, 31.1%; in the test with TK-10 renal, 120%; with ACHN renal, 52.3%. Further, the growth was 55.9% with CAKI-1 renal, 104% with A498 renal, 38.2% with CCRF-CEM leukemia and 50.9% in the test on MOLT-4 leukemia.
Regarding `COc1cc2ncnc(Nc3ccc(F)c(Cl)c3)c2cc1OCC(=O)N1CCN(c2ccccc2)CC1`, the growth was 102% with SK-MEL-2 melanoma; 77.6% in the test with EKVX NSCLC; 80.4% with SN12C renal; 46.5% in the test with UO-31 renal; 42.4% with TK-10 renal; 50.6% in the test on ACHN renal. Besides, the growth is 50.6% in the test with CAKI-1 renal, 61.2% with A498 renal, 103% in the test on CCRF-CEM leukemia and 90.3% in the test on MOLT-4 leukemia.
Turning to `CC1CCc2c(C(=O)Nc3ncc(Cc4cccc([N+](=O)[O-])c4)s3)csc2C1` (stereo not given), the growth in the test on SK-MEL-2 melanoma is 52.7%; in the test on EKVX NSCLC, 25.6%; with SN12C renal, 41.7%; in the test on UO-31 renal, 32.4%; in the test on TK-10 renal, 46.7%; in the test with ACHN renal, 30.5%. The growth is 19.2% with CAKI-1 renal, 10.7% in the test with A498 renal, 16.8% in the test on CCRF-CEM leukemia and 26% in the test on MOLT-4 leukemia.
In the case of `COc1c(C(=O)Nc2ccc(C)c(Br)c2)ccc2ccccc12`, the growth with SK-MEL-2 melanoma is 102%; with EKVX NSCLC, 66.3%; in the test on SN12C renal, 96.8%; in the test on UO-31 renal, 85.5%; in the test on TK-10 renal, 103%; with ACHN renal, 104%. Further, the growth with CAKI-1 renal was 71.9%; in the test on A498 renal, 91.2%; with CCRF-CEM leukemia, 91.3%; in the test on MOLT-4 leukemia, 73.7%.
Regarding `COc1cc(-c2csc(NC(=O)c3ccc(N4CCOCC4)c(C(F)(F)F)c3)n2)cc(OC)c1OC`, the growth in the test on SK-MEL-2 melanoma is 23%; in the test with EKVX NSCLC it was 33.7%; in the test with SN12C renal it was 48.9%; in the test on UO-31 renal, 15.4%; with TK-10 renal it was 64.5%; with ACHN renal, 21.6%. Besides, the growth with CAKI-1 renal is 36.4%; in the test on A498 renal, 56.7%; in the test with CCRF-CEM leukemia it was 14.2%; in the test with MOLT-4 leukemia, 10.1%.
For the compound `O=C1C(Cl)=C(Nc2ccc(S(=O)(=O)N3CCOCC3)cc2)C(=O)c2ccccc21`, the growth with SK-MEL-2 melanoma was 108%; in the test with EKVX NSCLC it was 53.5%; in the test with SN12C renal, 78.4%; with UO-31 renal it was 52.8%; in the test with TK-10 renal, 105%; in the test on ACHN renal, 59%. Also, the growth was 78.5% with CAKI-1 renal, 68.8% with A498 renal, 6.98% (active) in the test on CCRF-CEM leukemia and 5.92% (active) with MOLT-4 leukemia.
Regarding `CC1OC(n2c3ccccc3c3c4c(c5c6ccccc6[nH]c5c32)C(=O)N(CCN2CCCC2)C4=O)CC(O)C1O` (stereo not given), the growth is 86.5% in the test on SK-MEL-2 melanoma; 57% in the test with EKVX NSCLC; 42% in the test with SN12C renal; 44.5% in the test on UO-31 renal; 68.9% with TK-10 renal; 16.6% with ACHN renal. Moreover, the growth was 20.1% in the test with CAKI-1 renal, 55.5% with A498 renal, 27.2% in the test with CCRF-CEM leukemia and 11.3% in the test with MOLT-4 leukemia.
In the case of `NC(=O)c1cc(I)ccc1NC(=O)/C=C/c1ccccc1`, the growth is -31.7% (active) with SK-MEL-2 melanoma; 36.1% in the test on EKVX NSCLC; 31.5% in the test on SN12C renal; 28.1% in the test with UO-31 renal; 60.8% in the test on TK-10 renal; 38.2% in the test on ACHN renal. Also, the growth in the test with CAKI-1 renal was 25.6%; with A498 renal it was -14.9% (active); in the test on CCRF-CEM leukemia, 11.9%; in the test on MOLT-4 leukemia, 4.56% (active).
Take `O=C(N/N=C/c1c(Cl)cccc1Cl)c1cccnc1Nc1cccc(C(F)(F)F)c1`: the growth was -6.91% (active) with SK-MEL-2 melanoma; 17.6% in the test with EKVX NSCLC; 42.6% in the test with SN12C renal; 29.8% with UO-31 renal; 35.6% in the test on TK-10 renal; 29.6% in the test on ACHN renal. In addition, the growth is 60.1% in the test on CAKI-1 renal, 65.6% with A498 renal, 18.9% in the test on CCRF-CEM leukemia and 31.7% in the test with MOLT-4 leukemia.
As to `CCCCNC(=O)CC1=C(C)/C(=C/c2[nH]c(-c3ccc[nH]3)cc2OC)N=C1C`, the growth with SK-MEL-2 melanoma was 22.1%; in the test with EKVX NSCLC, 36.4%; with SN12C renal, 35.3%; in the test with UO-31 renal, -5.12% (active); with TK-10 renal it was 33.5%; in the test with ACHN renal, 13.7%. In addition, the growth in the test with CAKI-1 renal was 4.74% (active); in the test with A498 renal it was 3.74% (active); with CCRF-CEM leukemia it was 27.2%; with MOLT-4 leukemia, 7.6% (active).
With `N#Cc1nc(-c2ccccc2)oc1S(=O)(=O)N1CCN(c2ccccc2)CC1`, the growth is 84.4% in the test with SK-MEL-2 melanoma; 116% in the test with EKVX NSCLC; 88% in the test on SN12C renal; 84.5% in the test on UO-31 renal; 104% in the test on TK-10 renal; 102% in the test with ACHN renal. In addition, the growth was 109% in the test with CAKI-1 renal, 95.1% in the test on A498 renal, 2.42% (active) in the test with CCRF-CEM leukemia and 12.2% in the test with MOLT-4 leukemia.
